What follows are sequences tested against T1, Rbm38-FF (Mus musculus, UniProt Q62176 1-237) (assay: SELEX-Seq; 16 mM HEPES pH 7.9, 150 mM KCl, 2 mM MgCl2, 60 uM EDTA, 1 mM DTT, 6% glycerol, 0.01 ug/uL heparin, 0.15 mM PMSF, 0.2 U/uL SUPERase-In, room temperature, 30 min; high values mean tight binding). Conditions: protein: recombinant; tags: C-terminal 2xFLAG with TEV remnant (SBP removed by TEV cleavage); ssRNA.
T1 sequence: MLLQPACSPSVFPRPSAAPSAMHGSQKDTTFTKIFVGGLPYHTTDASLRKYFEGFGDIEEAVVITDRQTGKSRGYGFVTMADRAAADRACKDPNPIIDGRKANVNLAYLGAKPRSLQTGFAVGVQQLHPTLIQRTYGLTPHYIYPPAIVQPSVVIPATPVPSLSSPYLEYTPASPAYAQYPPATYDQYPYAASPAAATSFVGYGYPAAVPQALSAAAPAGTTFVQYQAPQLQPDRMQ

Sequence	binding signal
GUUUGUG	0.00579 fraction of reads
GGCGUGU	0.00692 fraction of reads
GGUGUGU	0.0109 fraction of reads
UUGUGUG	0.00989 fraction of reads
UGUGUUG	0.00826 fraction of reads
GUGUGUG	0.016 fraction of reads
UGUGUGC	0.00732 fraction of reads
GUGUGCG	0.00564 fraction of reads
GUGGUGU	0.00782 fraction of reads
CGGUGUG	0.00653 fraction of reads
UUGUGUU	0.00601 fraction of reads
AGUGUGU	0.0103 fraction of reads
UGUGUGU	0.0159 fraction of reads
GGUGUGG	0.00694 fraction of reads
UGGUGUG	0.00917 fraction of reads
GGGUGUG	0.0067 fraction of reads
UGCGUGU	0.00637 fraction of reads
GUGUUGU	0.00863 fraction of reads

Sequence	binding signal
GUGUUUG	0.00702 fraction of reads
GUGUGUU	0.0136 fraction of reads
UGUGGUG	0.00628 fraction of reads
GUGUGGG	0.00755 fraction of reads
AUGUGUG	0.00771 fraction of reads
CGUGUGU	0.01 fraction of reads
GUGCGUG	0.0063 fraction of reads
GUGUGUA	0.00612 fraction of reads
GCGUGUG	0.00853 fraction of reads
GAGUGUG	0.00663 fraction of reads
GUGUGUC	0.00739 fraction of reads
GUGUGGU	0.00929 fraction of reads
UUUGUGU	0.00629 fraction of reads
GUUGUGU	0.00961 fraction of reads
CAGUGUG	0.00615 fraction of reads
UGUGUUU	0.00792 fraction of reads
UGUGUGG	0.00894 fraction of reads
UGUUGUG	0.00859 fraction of reads

— article PMC3820963, “The RNA Binding Protein RBM38 (RNPC1) Regulates Splicing during Late Erythroid Differentiation”
